# Assay outcomes as filed in PubChem BioAssay.
# The list is not random: actives were taken first. Their share in the collection is about 1.3%.
# Pin1 inhibitor: blocks the human prolyl isomerase Pin1. AID 504891. Potency, µM (top dose mostly 115 µM), inactives show top-dose activity, negative = inhibition, usual class: inhibitors. Pin1 FP peptide displacement, HiFluor488, 10 min. Q13526. 390,000 tested, 0.009% active; active = well fitted inhibition curve with a large enough effect in the polarisation, with a control signal flat, not every such curve was filed as active; inconclusive = small, poorly fitted or top-dose-only effect, or effect the other way, or a change in a side signal; inactive = no such curve, though single readings can be large or run the other way; the % refers to the polarisation; also: potency is read from the fitted curve at half-maximal effect; % is scaled to controls: 0 for no effect and ±100 for the full control effect
# Target sequence (Q13526 whole entry, looked up): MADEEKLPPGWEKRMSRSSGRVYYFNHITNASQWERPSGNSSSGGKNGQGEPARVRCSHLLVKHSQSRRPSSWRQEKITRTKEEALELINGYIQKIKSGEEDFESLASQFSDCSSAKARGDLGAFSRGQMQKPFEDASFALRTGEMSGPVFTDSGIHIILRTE
# TrxR1 inh-1: inhibitors of rat thioredoxin reductase 1. 390,000 tested, 1% active. Potency, µM (top dose mostly 114 µM), for the others: at the highest dose activity change, negative = inhibition, actives largely listed as inhibitors. O89049. recombinant rTrxR1, NADPH fluorescence consumption, selenite substrate. AID 588453; also: potency is read from the fitted curve at half-maximal effect; % is scaled to controls: 0 for no effect and ±100 for the full control effect; nearly all actives have a fitted effect of over 65% in size
#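 Rat TrxR1 (90 nM in the dispensed reagent) was pre-reduced with 400 uM NADPH for 5 min at room temperature, then incubated with compound for 15 min. After 400 uM selenite was added, NADPH fluorescence (Ex 340/Em 450 nm) was followed for 8 min.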
# GALK inhibitor: inhibitors of human galactokinase. 270,000 tested, 0.007% active. AID 1868. P51570. Purified GALK, Kinase-Glo residual ATP luminescence. Potency, µM (series often up to 57.5 µM), for the others: top-dose activity change, negative = inhibition, hits mostly inhibitors; also: potency is read from the fitted curve at half-maximal effect; % is scaled to controls: 0 for no effect and ±100 for the full control effect
# Target sequence (P51570 whole entry, looked up): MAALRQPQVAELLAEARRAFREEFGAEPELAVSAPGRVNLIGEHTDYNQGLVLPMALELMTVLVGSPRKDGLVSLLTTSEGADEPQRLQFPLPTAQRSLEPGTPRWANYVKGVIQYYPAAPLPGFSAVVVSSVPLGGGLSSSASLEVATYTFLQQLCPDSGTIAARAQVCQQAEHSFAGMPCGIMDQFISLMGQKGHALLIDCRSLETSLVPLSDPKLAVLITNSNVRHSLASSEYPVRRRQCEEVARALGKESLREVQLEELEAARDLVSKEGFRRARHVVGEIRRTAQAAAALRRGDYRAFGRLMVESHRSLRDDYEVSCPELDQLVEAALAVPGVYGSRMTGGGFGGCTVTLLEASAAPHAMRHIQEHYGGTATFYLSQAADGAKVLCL
#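 Compounds were pin-transferred into ATP buffer (35 uM final), then GALK plus galactose (5 nM, 100 uM final) was added. After 1 h at room temperature, Kinase-Glo Plus was added and luminescence read after 10 min.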
# TrxR1 substrate: rat thioredoxin reductase 1 substrate activity; purified TrxR1 substrate turnover, NADPH consumption readout; Potency, µM (series often up to 114 µM), for inactives: at the top dose activity change, negative = substrate turnover; 390,000 tested, 0.01% active; also: potency is read from the fitted curve at half-maximal effect; % is scaled to controls: 0 for no effect and ±100 for the full control effect; nearly all actives have a fitted effect of over 50% in size
#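 Rat TrxR1, dispensed at 90 nM, was prereduced with 400 uM NADPH (final) for 5 min at ~22 deg C, then incubated with compound 15 min before 400 uM selenite. A first-read NADPH fluorescence drop versus no-compound background flagged substrates.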
# KAT2A inh: inhibitors of human GCN5L2 histone acetyltransferase. Q92830. GCN5L2 HAT assay, ThioGlo1 CoA-SH fluorescence. Potency, µM (top dose mostly 58.9 µM), without a hit: at the top dose activity change, negative = inhibition, hits mostly inhibitors. 390,000 tested, 0.21% active. AID 504327; also: potency is read from the fitted curve at half-maximal effect; % is scaled to controls: 0 for no effect and ±100 for the full control effect
#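 Titration-based screen in which CoA formation is detected via maleimide probe ThioGlo1 (50uM) turning fluorescent on thiol reaction; substrates H3(1-25) 75uM and acetyl-CoA 70uM, GCN5L2 20nM, 20 min incubation at room temperature.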
# Giardia killer: kills Giardia lamblia; Giardia lamblia trophozoite viability; activity change, % at 7.66 µM, hits read low; 340,000 tested, 0.15% active; in the data active = activity change below about -80%; inconclusive = between about -30% and that limit;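 also: parasites exposed to compound for two days anaerobically before the ATP read; % is scaled to controls: 0 for no effect and ±100 for the full control effect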
#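 Viability, read as ATP luminescence: trophozoites at 100 cells/well, compound added, 48 hrs anaerobic at 37 deg C, then 15-30 min room-temperature development before reading.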
# TRb-SRC2 inh: confirmation of human TRb-SRC2 interaction inhibitors; shares compounds with TrxR1 inh-1; AlphaScreen TRb LBD-SRC2 peptide binding, luminescence; Potency, µM; 30 tested, 50% active; AID 2444; calls by dose curve
# HepG2 tox: counter-screen for TRb-SRC2 inhibitors: HepG2 cytotoxicity; shares compounds with TrxR1 inh-1; HepG2 viability, ATP luminescence (CellTiter-Glo), 72 h; Potency, µM; 40 tested, 50% active; AID 2447; calls by dose curve
# AR SRC2 FP: selectivity of TRb-SRC2 inhibitors: human androgen receptor-SRC2 inhibition; calls only; 25 tested, under 10 active; AR-LBD Tx-SRC2-3 fluorescence polarization, 3 h; AID 2448; shares compounds with TrxR1 inh-1; call rule not given here
# PPARg-DRIP2 inh: PPARg-DRIP2 (human) interaction inhibition, selectivity; shares compounds with TrxR1 inh-1; PPARg LBD / Texas Red DRIP-2 peptide, fluorescence polarization, 3 h; Potency, µM; 25 tested, under 10 active; AID 2449; calls by dose curve
# VDR SRC2 FP: VDR-SRC2 (human) interaction inhibition, selectivity. shares compounds with TrxR1 inh-1. VDR LBD/SRC2-3 peptide, fluorescence polarization, 3 h. Potency, µM. 25 tested, under 10 active. AID 2455; calls by dose curve
# TRb-SRC2 FP Fluo: confirmation of human TRb-SRC2 interaction inhibitors. shares compounds with TrxR1 inh-1. TRb LBD / fluorescein-SRC2 peptide, fluorescence polarization. Potency, µM. 20 tested, under 10 active; call rule not given here
# GR inh: glutathione reductase inhibition, TrxR1 selectivity check; shares compounds with TrxR1 inh-1; purified GR, DTNB reduction absorbance 405 nm kinetic; activity change, negative = inhibition, % at 57.1 µM; 55 tested, under 10 active
# TrxR1 inh-2: rat TrxR1 inhibition, primary screen retest. shares compounds with TrxR1 inh-1. recombinant TrxR1, NADPH fluorescence consumption, selenite substrate. Potency, µM, usual class: inhibitors. 55 tested, 50% active
# TrxR1 insulin MOA: TrxR1 inhibitors: insulin reduction mechanism-of-action test; shares compounds with TrxR1 inh-1; TrxR1 Trx-coupled insulin reduction, NADPH absorbance 340 nm; Potency, µM; 55 tested, 20% active;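 active = compounds with a measured potency under 100 micromolar; inconclusive = filed, but no rule given; inactive = potency at or above that, or unmeasurable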
# TrxR1 inh-3: rat thioredoxin reductase 1 inhibition, DTNB assay. AID 652256. shares compounds with TrxR1 inh-1. Potency, µM. 55 tested, 90% active. purified TrxR1, DTNB reduction, A412;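 active = a half-inhibiting concentration could be measured and was below 100 µM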
# An asterisk follows results filed as active; i = inactive; ? = inconclusive; nt = not tested or not shown; [ ] = dose if it differs, or a comment. Unless noted, calls follow the shape of the dose curve; as a rule, active = well fitted curve in the direction sought with a large enough effect; inconclusive = small, poorly fitted or top-dose-only effect, or another doubt; inactive = no such curve, though single readings can be large; an effect the other way counts as inactive or inconclusive.
SMILES,Pin1 inhibitor,TrxR1 inh-1,GALK inhibitor,TrxR1 substrate,KAT2A inh,Giardia killer,HepG2 tox,GR inh,TrxR1 inh-2,TrxR1 insulin MOA,TrxR1 inh-3,others
CCCn1c(=O)c2[nH]c(-c3ccc(OCC(=O)Nc4ccc(C(C)=O)cc4)cc3)nc2n(CCC)c1=O,nt,nt,nt,nt,-20%,nt,nt,nt,nt,nt,nt,
O=C(COC(=O)c1ccc(C(F)(F)F)cc1)NC(=O)C1CCCCC1,-3%,22%,nt,-3%,nt,-8,i,nt,nt,nt,nt,TRb-SRC2 inh=i;TRb-SRC2 FP Fluo=i
Cn1c(SCC(=O)N/N=C/C=C/c2ccccc2[N+](=O)[O-])nc2ccccc21,8%,-1%,nt,-3%,-3%,5,nt,nt,nt,nt,nt,
Cc1cc(C(=O)OCC(=O)NC(=O)C2CCCCC2)ccc1[N+](=O)[O-],2%,3%,nt,-2%,nt,15,?,nt,nt,nt,nt,TRb-SRC2 inh=i;TRb-SRC2 FP Fluo=i
NS(=O)(=O)c1ccc2c(c1)C(=NO)c1cc(S(N)(=O)=O)ccc1-2,-8%,15%,-2%,5%,-4%,-13,nt,nt,nt,nt,nt,
CS(=O)(=O)c1ccc(C(=O)OCC(=O)N2Cc3ccccc3C2)cc1[N+](=O)[O-],nt,nt,nt,nt,nt,nt,20µM*,nt,nt,nt,nt,
CS(=O)(=O)c1ccc(C(=O)OCC(=O)N2CCC(Cc3ccccc3)CC2)cc1[N+](=O)[O-],nt,nt,nt,nt,nt,nt,9µM*,nt,nt,nt,nt,
COc1ccc([N+](=O)[O-])c(S(=O)(=O)c2ccc(Cl)cc2)n1,-3%,0.5µM*,-2%,-8%,-12%,7,nt,-20,0.13*,26µM*,0.041µM*,
CN(C)c1ccc(C=c2c3ccccc3n3c2cc(-c2ccccc2)[n+]3C)cc1,?,6%[11.4 µM],nt,1%[11.4 µM],nt,-17,nt,nt,nt,nt,nt,
Cc1cc2c(s1)c1cnn(Cc3ccc(Cl)cc3)c(=O)c1n2C,42%,nt,nt,nt,nt,nt,nt,nt,nt,nt,nt,
Cc1ccc(Nc2c(-c3ccc(C)o3)nc3cnccn23)cc1,1%,4µM*,2%,13%[57.1 µM],-5%,-22,nt,-12,?,i,2µM*,
CCC(C)(C)n1nnnc1C(c1ccc(O)cc1)N1CCc2ccccc2C1 (stereo not given),44%,16µM*,5%,7%[57.1 µM],3%,6,nt,-21,7.5*,i,0.24µM*,
